Results as given in PubChem BioAssay (Tox21).
Inconclusive results are not listed. Where a call stands in place of a potency, no number is given. A number with no mark means an inactive call. Active and inactive are the calls of the source. Calls come from the whole dose curve.

target: D(2) dopamine receptor (Homo sapiens) (UniProt P14416); assay: Dopamine D2 receptor (DRD2) small molecule agonists, cell-based qHTS assay (AID 1963594); settings: HEK293-DRD2 cAMP HTRF, agonist mode, 30 min; series mostly up to 92.4 µM; note: nearly all actives have a fitted effect of over 35% in size
Excerpt: National Center for Advancing Translational Sciences [NCATS]
Division of Preclinical Innovation [DPI]
U.S. Environmental Protection Agency [EPA]
National Institutes of Environmental Health Sciences [NIEHS]
National Toxicology Program [NTP]
U.S. Food and Drug Administration [FDA]
DRD2 is the D2 subtype of the dopamine receptor, which is coupled to Gi subtype of G protein-coupled receptor. This G protein-coupled receptor inhibits adenylyl cyclase activity. The DRD2-HEK293 cell line stably expressing D2 dopamine receptor can be used for screening agonists and antagonists of interactions between D2 and its ligands. The Hek293-DRD2 cAMP assay is based on HTRF technology. It measures changes of cAMP accumulation in response to Gi coupled GPCR activation or inhibition.
Tox21 Assay Protocol Summary:
DRD2-Hek293 cells were dispensed at 600 cells/3uL/well in 1536-well white plates using a Multidrop Dispenser. After the assay plates were incubated at a 37 C/5% CO2 incubator for 24 h, 1 uL of Ro20-1724 at final concentration of 0.1 mM was transferred to the assay plate by a Flying Reagent Dispenser. Following Ro20-1724 addition, 23 nL of compound dissolved in DMSO, positive controls or DMSO only was added to the assay plates via Wako pintool station. The assay plates were incubated at room temperature for 10 min. Next, 1 uL of NKH477 at 200nM was added into the plates. After the assay plates were incubated at room temperature for an additional 30 min, 2.5 ul/well of cAMP-d2 and 2.5 ul/well of anti-cAMP-cryptate were added respectively into the assay plates using a Flying Reagent Dispenser. The plates were incubated at room temperature for 1 h. The fluorescence intensity in the plates was measured at 340 nm excitation and 665 & 620 nm emission by an Envision plate reader.

D(2) dopamine receptor (Homo sapiens), sequence (P14416 whole entry, looked up): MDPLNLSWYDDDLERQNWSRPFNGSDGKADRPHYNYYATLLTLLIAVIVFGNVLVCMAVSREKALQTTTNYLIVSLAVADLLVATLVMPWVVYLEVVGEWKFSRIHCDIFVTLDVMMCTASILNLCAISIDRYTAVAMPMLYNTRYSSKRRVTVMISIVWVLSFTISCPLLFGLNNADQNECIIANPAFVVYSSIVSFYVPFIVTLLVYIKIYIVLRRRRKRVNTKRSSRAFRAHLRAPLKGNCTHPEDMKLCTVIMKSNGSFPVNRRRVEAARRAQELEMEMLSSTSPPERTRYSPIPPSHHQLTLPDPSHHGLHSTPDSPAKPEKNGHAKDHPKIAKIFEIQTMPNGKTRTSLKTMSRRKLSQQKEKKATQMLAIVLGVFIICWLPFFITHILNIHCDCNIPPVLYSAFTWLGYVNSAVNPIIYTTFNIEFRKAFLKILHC

Structure (SMILES) | Potency | activation
CCOC(=O)CC(CC(=O)OCC)(OC(C)=O)C(=O)OCC | inactive | –
C=C1CC[C@H]2O[C@]2(C)CC[C@@H]2[C@@H]1CC2(C)C | inactive | –
Oc1ccccc1Cc1ccccc1O | inactive | –
NCCS | inactive | –
CCCCCCCCCCCCCCCCCl | – | -1.48% [at 19 µM]
CCCCCCCCCCCCCCBr | inactive | –
Nc1nc(-c2ccccc2)c(Br)c(=O)[nH]1 | inactive | –
COCCc1ccccn1 | inactive | –
CN1Cc2cc(C(=O)N3CCC(C4CCNCC4)CC3)ccc2NC(CC(=O)O)C1=O (stereo not given) | inactive | –
CNc1c2c(nn1C)CCCC2 | inactive | –
CCCCCOc1ccc(C2SC(=O)NC2=O)cc1OCC (stereo not given) | inactive | –
Cc1c(NC(C)C)c(=O)n(-c2ccccc2)n1C | inactive | –
CCC=CC#N | inactive | –
CCCCCCCC/C=C\CCCCCCCCCCCC(=O)O | inactive | –
Cc1cccc(Nc2ccncc2S(=O)(=O)NC(=O)NC(C)C)c1 | inactive | –
O=C(N[C@@H](Cc1ccccc1)[C@@H](O)C(=O)N1C[C@@H](O)[C@@H](O)C1)c1cc2cc(Cl)ccc2[nH]1 | inactive | –
CCN1CCN(c2cc3c(cc2F)c(=O)c(C(=O)O)cn3C2CC2)CC1 | inactive | –
COc1cc(NS(=O)(=O)c2ccc(N)cc2)nc(OC)n1 | inactive | –
CN1CCN(c2c(F)cc3c(=O)c(C(=O)O)cn(CCF)c3c2F)CC1 | inactive | –
CC(CC1c2ccccc2CCc2ccccc21)CN(C)C (stereo not given) | inactive | –

Structure (SMILES) | Potency | activation
O=C1c2ccccc2C(=O)c2cc(O)ccc21 | inactive | –
COC(=O)C(C)O (stereo not given) | inactive | –
Cn1c(N)c(N=O)c(=O)n(C)c1=O | inactive | –
C=CCCCC | inactive | –
CCN1CN(CC)CN(CC)C1 | inactive | –
COc1ccc([C@@H]2Sc3ccccc3NC(=O)[C@@H]2O)cc1 | inactive | –
O=C1c2ccccc2C(=O)C1(O)O | inactive | –
Cc1c(C(=O)NCCO)[n+](=O)c2ccccc2n1[O-] | inactive | –
C=C(C)CCCC | inactive | –
CCN(Cc1c(F)cccc1Cl)c1c([N+](=O)[O-])cc(C(F)(F)F)cc1[N+](=O)[O-] | inactive | –
C=C(C)c1ccccc1 | inactive | –
Nc1cc(Cl)c(O)c(Cl)c1 | inactive | –
CC(C)(O)C(=O)c1ccccc1 | inactive | –
NC(=O)c1ccccc1[N+](=O)[O-] | inactive | –
O=C(O)c1cccc(N(Cc2cccnc2)c2ccc(OC(F)F)c(OC(F)F)c2)c1 | inactive | –
Nc1ccc(S(=O)(=O)Nc2ccccn2)cc1 | inactive | –
NC(=O)c1cn(Cc2c(F)cccc2F)nn1 | inactive | –
CCC(=O)O[C@]1(C(=O)SCF)[C@H](C)C[C@H]2[C@@H]3C[C@H](F)C4=CC(=O)C=C[C@]4(C)[C@@]3(F)[C@@H](O)C[C@@]21C | inactive | –
C=CCNc1nc(NCC=C)nc(N2CCN(C(c3ccc(F)cc3)c3ccc(F)cc3)CC2)n1 | inactive | –
CC(C)NCCCC1(C(N)=O)c2ccccc2-c2ccccc21 | inactive | –
